A number with no mark means an inactive call. Inconclusive results are not listed. Activity calls are given as the source filed them. Unless noted, calls follow the shape of the dose curve; as a rule, active = well fitted curve in either direction with a large enough effect (not every such curve was filed as active); inconclusive = small, poorly fitted or top-dose-only effect, or another doubt; inactive = flat fitted curve, though single readings scatter.
Tests used:
[1] = AP1 Signaling Pathway (AID 357); conditions: ME-180 AP-1-bla reporter, EGF-induced, beta-lactamase ratio, 5 h; at 17.2 µM (top of the series) unless noted;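 also: ME-180 reporter cells stimulated with EGF at its EC50 level; % is scaled to controls: 0 for no effect and ±100 for the full control effect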
Outline: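 Titration-series screen for positive or negative modulators of EC50 EGF-induced signaling in ME-180 cells carrying an AP-1-driven beta-lactamase reporter. After 5 hours at 37 degrees Celsius, CCF4 460nm/530nm emission ratio gave %Activity; AC50 values derived.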

[2] = NFAT Signaling Pathway (AID 444); conditions: Jurkat NFAT-bla M1, carbachol, beta-lactamase ratio, 5 h; at 17.2 µM (top of the series) unless noted;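 also: carbachol stimulus at about its EC50 of 1 µM final; % is scaled to controls: 0 for no effect and ±100 for the full control effect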
Outline: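 Jurkat cells carrying an NFAT-driven β-lactamase reporter and co-transfected muscarinic M1 receptor were treated with compound plus carbachol (1 uM final, an EC50 level) for 5 h at 37 °C. CCF4 loading followed for 1 h at RT; 460/530 nm ratio gave %activity.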

[3] = Stat Signaling Pathway (AID 446); conditions: ME-180 (cervical carcinoma) SIE beta-lactamase reporter, IL-6 stimulated, 5 h; at 17.2 µM (top of the series) unless noted;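 also: ME-180 cervical cancer cells given 40 pM IL-6 alongside compound; SIE-controlled beta-lactamase reporter measured as 460/530 nm FRET emission ratio; % is scaled to controls: 0 for no effect and ±100 for the full control effect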
Outline: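 IL-6/STAT signaling read in ME-180 cells via an SIE beta-lactamase reporter. Stimulus was 40 pM IL-6 (its AC50) for 5 hrs, so both activation and inhibition register.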

[4] = biological target: Glucocorticoid receptor (Homo sapiens) (UniProt P04150); experiment: GR-GFP Redistribution (AID 450;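 active = compounds whose dose series gives a full or clear partial fitted curve of increased nuclear translocation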; also: potency is read from the fitted curve at half-maximal effect)
Sequence of Glucocorticoid receptor (Homo sapiens) (P04150 whole entry, looked up): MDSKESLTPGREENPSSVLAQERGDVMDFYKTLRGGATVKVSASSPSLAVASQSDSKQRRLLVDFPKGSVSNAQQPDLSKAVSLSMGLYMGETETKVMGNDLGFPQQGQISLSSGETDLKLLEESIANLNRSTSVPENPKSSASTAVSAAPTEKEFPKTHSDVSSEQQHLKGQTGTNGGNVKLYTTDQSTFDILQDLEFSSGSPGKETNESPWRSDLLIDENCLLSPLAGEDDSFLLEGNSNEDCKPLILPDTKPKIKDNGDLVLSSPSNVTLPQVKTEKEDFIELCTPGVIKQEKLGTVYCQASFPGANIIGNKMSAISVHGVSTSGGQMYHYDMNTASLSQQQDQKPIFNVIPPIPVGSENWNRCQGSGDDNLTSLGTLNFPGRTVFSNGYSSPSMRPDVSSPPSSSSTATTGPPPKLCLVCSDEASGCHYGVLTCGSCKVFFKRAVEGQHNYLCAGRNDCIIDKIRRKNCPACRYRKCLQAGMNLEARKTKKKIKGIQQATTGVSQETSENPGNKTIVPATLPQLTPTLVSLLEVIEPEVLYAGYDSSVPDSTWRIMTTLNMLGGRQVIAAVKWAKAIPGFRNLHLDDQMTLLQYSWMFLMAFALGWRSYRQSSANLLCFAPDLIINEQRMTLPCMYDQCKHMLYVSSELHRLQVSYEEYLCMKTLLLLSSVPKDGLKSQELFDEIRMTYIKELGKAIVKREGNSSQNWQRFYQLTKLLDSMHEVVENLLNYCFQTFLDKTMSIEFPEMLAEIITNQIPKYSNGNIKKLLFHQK

Row | SMILES | activity change, negative = inhibition [1] [%] | activity change, negative = inhibition [2] | activity, negative = inhibition [3] [%] | Potency [4] [µM]
1 | O=C(O)C(O)c1ccco1 (centres undefined) | -5.38 | -2.98% | 1.78 | > 20.6
2 | COc1ccc(-c2cc(=O)[nH]c(=O)[nH]2)cc1 | 6.12 | -4.97% | -5.47 | > 20.6
3 | CC1(C)NC(=O)N(CC(O)COc2cc3ccccc3cc2C(=O)N2CCCCC2)C1=O (centres undefined) | -6.63 | 8.86% | -3.07 | > 20.6
4 | Clc1ccc(-n2ncc3c(N4CCCC4)ncnc32)cc1 | 3 | 6.28% | -0.254 | > 20.6
5 | Cc1ccc(-c2nn(C)c(=O)c3ccccc23)cc1CN1CCOCC1 | 16.4 | -19.8% | -0.983 | > 20.6
6 | CC(C)CC(=O)Nc1ccccc1N1CCCC1 | 8.1 | 8.79% | 0.417 | > 20.6
7 | Cc1cc(C)n(-c2ncnc3sc(C)c(C)c23)n1 | -15.7 | -7.26% | 6.68 | > 20.6
8 | Cc1nnc2n(Cc3ccccc3)c(=O)c3c4c(sc3n12)COC(C(C)C)C4 (centres undefined) | 10.6 | -9.5% | 5.19 | > 20.6
9 | Cc1cc(=O)oc(C)c1C(=O)NCCC1=CCCCC1 | 12.2 | -27.5% | 2.06 | > 20.6
10 | CCOC(=O)COc1ccc(Oc2nc(C)cc(OC)n2)nn1 | 13.9 | 12.6% | -0.709 | > 20.6
11 | CCOc1ccc(C2/C(=C(/O)c3ccc(F)cc3)C(=O)C(=O)N2CCCN(C)C)cc1 (centres undefined) | 10.1 | 5.42% | 6.85 | > 20.6
12 | CCN(CC)C(=O)COn1c(SCC(=O)N(CC)CC)nc2ccccc2c1=O | -3.71 | 17.3% | 9.4 | > 20.6
13 | CCn1nc(NC(=O)c2ccco2)c2cc3ccccc3nc21 | -5.14 | 5.58% | -7.47 | > 20.6
14 | N/C(CCCN1CCCCC1)=N/O | 14.3 | -3.1% | -0.379 | > 20.6
15 | CN1CCN(C(=O)CSc2nc(-c3ccncc3)ccc2C#N)CC1 | 2.77 | -14.8% | 1.66 | > 20.6
16 | Nc1nnnn1/N=C/c1cccs1 | 7.92 | -9.98% | 2.51 | > 20.6
17 | CN1CCN(Cc2c(O)c(Cl)cc3c(-c4ccccc4)cc(=O)oc23)CC1 | -17.1 | -1.47% | -7.42 | > 20.6
18 | c1coc(-c2nnc3sc(-c4cccs4)nn23)c1 | -11.6 | -8.1% | -3.51 | > 20.6
19 | CCC1(C)Cc2c(sc3[nH]c(=O)[nH]c(=O)c23)CS1 (centres undefined) | 6.31 | 6.7% | -2.55 | > 20.6
20 | CCOC(=O)c1c(C)n(C)c2ccc(OC)c(NC(=O)c3cccs3)c12 | -7.29 | 5.2% | -16.1 | > 20.6
21 | c1ccc(-n2c(Cc3cccnc3)nc3cnccc32)cc1 | -10.4 | 15.3% | 6.69 | > 20.6
22 | Cc1cc2ccccc2cc(C)c1=O | 9.45 | -28.3% | -25.4 | > 20.6
23 | CCOc1ccccc1N1CCN(c2nc3ccccc3nc2C(C#N)C(=O)OC)CC1 (centres undefined) | -24.3 | -106% (active) | -16.5 | > 20.6
24 | COc1cccc(C2C(C#N)=C(N)Oc3cc(C)[nH]c(=O)c32)c1OC (centres undefined) | -18.5 | 0.0621% | -3.84 | > 20.6
25 | S=c1nc(-c2ccccc2)[nH]n1-c1ccccc1 | 21.6 | 5.29% | -1.15 | > 20.6
26 | CC(=O)c1c(N)nc2n(c1=O)CCCCC2 | -12.6 | -9.74% | 9.48 | > 20.6

Row | SMILES | activity change, negative = inhibition [1] [%] | activity change, negative = inhibition [2] | activity, negative = inhibition [3] [%] | Potency [4] [µM]
27 | CC(C)OC(=O)c1sc2nc3c(cc2c1N)C(=O)CCC3 | -5.75 | 7.77% | -1.01 | > 20.6
28 | CCCn1nc(Oc2nc(SC)nc(N(C)C)n2)ccc1=O | 12.8 | -5.95% | -17.7 | > 20.6
29 | CCOc1ccccc1C(=O)NCCCCCC(=O)O | -1.91 | 2.57% | 6.07 | > 20.6
30 | Cc1ccc(C(C)C)c(OCCNc2nc3c(c(=O)n(C)c(=O)n3C)n2C)c1 | -0.712 | 13.4% | -22.6 | > 20.6
31 | O/N=C/c1ccc(OCC(O)COc2ccc(/C=N/O)cc2)cc1 | -15.3 | -1.17% | 4.46 | > 20.6
32 | CC(C)C(C(=O)Nc1ncn[nH]1)N1C(=O)c2ccccc2C1=O (centres undefined) | 21.4 | -9.04% | -1.14 | > 20.6
33 | c1cc(-c2nnc3sc(C4CCCCC4)nn23)ccn1 | -28.7 | -22.5% | -15.8 | > 20.6
34 | c1ccc2c(c1)[nH]c1c(N3CCN(C4CCCCC4)CC3)ncnc12 | 2.02 | -22.7% | 0.857 | > 20.6
35 | COc1cc(C)nc(Nc2nc(C)c(C(C)=O)s2)n1 | 12.9 | -2.73% | 4.9 | > 20.6
36 | Cn1nnnc1SCC(=O)NCC(=O)c1ccccc1 | -2.72 | 2.64% | 0.0289 | > 20.6
37 | Cn1c(=O)c2c(nc(NCc3ccco3)n2CCc2ccccc2)n(C)c1=O | -0.525 | -24% | -5.04 | > 20.6
38 | CCCCN1C(=O)C(O)=C(C(C)=O)C1c1ccc(OC)cc1OC (centres undefined) | 8.36 | 16.7% | -4.22 | > 20.6
39 | COc1ccc(-c2oc3ncn4nc(Cc5ccccc5)nc4c3c2-c2ccc(OC)cc2)cc1 | -0.634 | -13% | -13.3 | > 20.6
40 | CC(NC(=O)OCc1ccccc1)C(=O)OCN1C(=O)c2ccccc2C1=O (centres undefined) | -1.4 | -16.6% | 13.6 | > 20.6
41 | CC1(C)Cc2c(C#N)c(NCCN3CCOCC3)nc(-c3ccco3)c2CO1 | -12.2 | 5.08% | -0.141 | > 20.6
42 | CCCCc1nc2n[nH]c(N)c2c2c1CCCC2 | 20.3 | 1.99% | 7.03 | > 20.6
43 | O=C(O)c1ccnc(C(=O)O)c1 | 8.01 | 0.361% | 10.5 | > 20.6
44 | Cc1ccc2cc(CNC(C)(C)C)c(=O)[nH]c2c1 | 2.11 | -5.21% | -2.54 | > 20.6
45 | O=c1cc(NCc2ccccc2)nc2n1CCCS2 | 5.41 | 19% | -19.7 | > 20.6
46 | O=C(NCCOCCOCCNC(=O)c1cccnc1)c1cccnc1 | -1.69 | -1.99% | 3.22 | > 20.6
47 | CCCOc1ccc(-c2nnc(N)s2)cc1 | 9.15 | 2.03% | 5.95 | > 20.6
48 | Cn1c(=O)oc2cc(C(=O)c3ccccc3)ccc21 | -10.8 | -9.48% | 0.21 | > 20.6
49 | c1csc(-c2nn3c(C4CCCCC4)nnc3s2)c1 | -6.89 | -19.6% | 20.7 | > 20.6
50 | CCCCOc1ccc(C)cc1CN(CCO)CCO | 27.9 | -9.6% | 5.48 | > 20.6
51 | Cc1nc(NCc2ccccc2)c(C(N)=O)c2c1COC(C)(C)C2 | 1.8 | 9.09% | 6.9 | > 20.6
